High-throughput results deposited in PubChem by National Center for Advancing Translational Sciences (NCATS).
A selection: hits, their analogues and other compounds. The true share with any hit is near 9%.
ALDH1A1 inh: qHTS Assay for Inhibitors of Aldehyde Dehydrogenase 1 (ALDH1A1); AID 1030, 2008; Purified ALDH1A1, NADH fluorescence, propionaldehyde substrate; 7.3% of 220,000 active; Potency, µM (highest dose often 75.3 µM), for inactives: at the highest dose activity, negative = inhibition, most hits filed as inhibitors; active means well fitted inhibition curve with a large enough effect, not every such curve was filed as active; inconclusive means small, poorly fitted or top-dose-only effect, or another doubt; inactive means no such curve, though single readings can be large or run the other way;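 further: plate controls were no enzyme wells and a reference inhibitor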
Target sequence (P00352 whole entry, looked up): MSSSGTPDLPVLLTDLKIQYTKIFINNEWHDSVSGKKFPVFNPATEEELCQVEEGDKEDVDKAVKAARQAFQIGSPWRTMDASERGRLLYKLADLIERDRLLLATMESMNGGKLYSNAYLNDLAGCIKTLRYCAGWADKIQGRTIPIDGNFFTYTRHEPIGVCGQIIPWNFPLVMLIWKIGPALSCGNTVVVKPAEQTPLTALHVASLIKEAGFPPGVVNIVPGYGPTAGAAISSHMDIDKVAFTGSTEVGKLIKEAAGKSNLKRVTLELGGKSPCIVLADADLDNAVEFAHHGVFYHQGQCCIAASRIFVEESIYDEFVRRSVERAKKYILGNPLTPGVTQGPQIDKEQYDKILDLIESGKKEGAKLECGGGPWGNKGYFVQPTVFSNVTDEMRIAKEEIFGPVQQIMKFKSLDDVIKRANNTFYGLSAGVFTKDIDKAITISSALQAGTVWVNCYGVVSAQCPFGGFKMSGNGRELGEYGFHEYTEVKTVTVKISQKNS
LMNA splice mod: qHTS Assay for Modulators of Lamin A Splicing | Potency, µM (doses to about 46.1 µM), for inactives: top-dose ratio change, negative = inhibition, most hits filed as inhibitors | HeLa LMNA splicing GFP/RFP minigene ratio, 48 h | 0.01% of 200,000 active; active means well fitted inhibition curve with a large enough effect in the signal ratio, with a control signal flat, not every such curve was filed as active; inconclusive means small, poorly fitted or top-dose-only effect, or effect the other way, or a change in a side signal; the % refers to the signal ratio; further: on the % scale 0 is the no-effect control and ±100 the full control effect
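S3 HeLa stable clones carrying a lamin A-EGFP splicing minigene plus DsRed2 were seeded at 600 cells/well in Opti-MEM with 2% FBS, pin-dosed and incubated 48 h at 37°C. Acumen cytometry (488 nm) gave the GFP/RFP total-intensity ratio.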
HttQ103 aggreg: qHTS Multiplex Assay to Identify Dual Action Probes in a Cell Model of Huntington: Aggregate Formation (GFP) | PC12 HttQ103-GFP aggregates, Acumen cytometry, 40 h | Potency, µM (series often up to 46.1 µM), for inactives: at the top dose activity change, negative = inhibition, hits mostly inhibitors | 1.1% of 220,000 active | AID 1688, 2009; further: on the % scale 0 is the no-effect control and ±100 the full control effect; nearly all actives have a fitted effect of over 60% in size
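Steps: seed 1500 PC12 HTTQ103-GFP cells/well; add tebufenozide, 100 nM final; add compound titration; add ATPLite reagent; quantify GFP aggregates by laser scanning cytometry.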
HTT cytoprotect: qHTS Multiplex Assay to Identify Dual Action Probes in a Cell Model of Huntington: Cytoprotection (ATP) | AID 1471, 2008 | 0.14% of 230,000 active | PC12 HTT-Q103 induced, cytoprotection, ATP luminescence, 40 h | Potency, µM (highest dose often 56.4 µM), for the others: cytoprotection (ATP increase), usual class: activators; further: % of control where 0% means no effect; nearly all actives have a fitted effect of over 45% in size
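Compounds were screened for protection of PC12 cells against cell death after tebufenozide induction (100 nM final) of mutant Huntingtin exon 1 (Q103) fused to GFP.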
Luc counter: Counterscreen for Luciferase (Kinase-Glo TM) Inhibition. 0.28% of 200,000 active. AID 1379, 2008. Kinase-Glo luciferase, ATP luminescence, 8 min. Luciferin 4-monooxygenase (Photuris pensylvanica), Q27757. Potency, µM (doses to about 38.3 µM), for inactives: at the top dose activity change, negative = inhibition, most hits filed as inhibitors; further: on the % scale 0 is the no-effect control and ±100 the full control effect; nearly all actives have a fitted effect of over 60% in size
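Kinase-Glo luciferase light output from ATP and luciferin was measured with 10 uM ATP, within the enzyme's linear range. Buffer: 50 mM imidazole pH 7.2, 50 mM KCl, 7 mM MgCl2, 0.01% Tween 20, 0.05% BSA; luminescence read after 8 min at ambient temperature.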
HPGD inh: qHTS Assay for Inhibitors of HPGD (15-Hydroxyprostaglandin Dehydrogenase); 15-hydroxyprostaglandin dehydrogenase [NAD(+)] (Homo sapiens), P15428; purified HPGD, NADH fluorescence kinetic, PGE2 substrate; Potency, µM, without a hit: top-dose activity change, negative = inhibition, hits mostly inhibitors; 4.3% of 150,000 active; AID 894, 2007; active means well fitted inhibition curve with a large enough effect, not every such curve was filed as active; inconclusive means small, poorly fitted or top-dose-only effect, or another doubt; inactive means no such curve, though single readings can be large or run the other way; further: on the % scale 0 is the no-effect control and ±100 the full control effect
Target sequence (P15428 whole entry, looked up): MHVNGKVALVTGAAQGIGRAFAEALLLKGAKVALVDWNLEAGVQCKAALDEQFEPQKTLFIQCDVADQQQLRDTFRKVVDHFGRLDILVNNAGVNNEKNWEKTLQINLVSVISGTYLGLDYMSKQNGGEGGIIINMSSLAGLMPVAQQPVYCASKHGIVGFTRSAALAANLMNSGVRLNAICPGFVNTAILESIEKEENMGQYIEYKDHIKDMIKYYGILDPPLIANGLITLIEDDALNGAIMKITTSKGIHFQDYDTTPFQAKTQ
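20 nM HPGD preincubated 15 min at room temperature with compound in 50 mM Tris-HCl pH 8, 0.01% Tween 20. Started with 1 mM NAD+ and 30 uM prostaglandin E2; NADH fluorescence (360/450 nm) read 5 times over 30-s intervals, last minus first.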
Active calls of the source: *; ? = inconclusive; . = no result shown; [ ] = remark or other dose. Unless noted, the call rests on the fitted dose curve; in most records, active means well fitted curve in the direction sought with a large enough effect; inconclusive means small, poorly fitted or top-dose-only effect, or another doubt; inactive means no such curve, though single readings can be large; an effect the other way counts as inactive or inconclusive. Potency means the concentration at half of the fitted maximal effect.

SMILES	ALDH1A1 inh	LMNA splice mod	HttQ103 aggreg	HTT cytoprotect	Luc counter	HPGD inh
O=C(NCCc1cccs1)C1CC(c2cccc(F)c2)=NO1 (configuration not stated)	.	.	-4%[9.22 µM]	-6%[10 µM]	.	.
N/C(=N\OC(=O)c1ccco1)c1ccccc1	4%	-13%	-28%	-10%[10 µM]	?	-29%
C=CCN1C(=O)C(CC(=O)O)SC1=Nc1ccc(N=Nc2ccccc2)cc1 (configuration not stated)	-13%	.	-26%	-35%	.	.
COc1ccc(/C=N/NC(=O)CCn2cnc(-c3ccccc3)c2-c2ccccc2)cc1OC	28µM*	?	26%	-44%[10 µM]	-4%	-7%
O=Cc1c(N2CCN(c3ccccc3)CC2)nc2ccccn2c1=O	3%	?	15%	-11%	2%	.
CCOC(=O)C1(Cc2ccc(OC)cc2)CCN(S(C)(=O)=O)CC1	18%	.	1%[9.22 µM]	6%[10 µM]	-1%	.
CCOC(CNC(=O)c1ccc2nc(N3CCC(C)CC3)sc2c1)OCC	14µM*	-19%	-11%	-14%	-5%	-10%
CC1Cc2ccccc2N1C(=S)NC(=O)c1ccco1 (configuration not stated)	22µM*	5%[46 µM]	-2%	-23%	2%	.
CCCNc1c(N)c(=O)oc2ccccc12	-1%	3%	2%	14%	0%	-21%
O=C(Nc1ccc(F)cc1)N(Cc1nnc2n1CCCCC2)c1ccccc1	3%	-6%	5%	-17%[10 µM]	-1%	3%
CCS(=O)(=O)n1nc(NCc2cccc(OC)c2)nc1NCc1cccc(OC)c1	?	-21%	-20%	-10%	2%	-10%
O=C(c1cnn(C(=O)COc2ccc(Cl)cc2)c1)c1ccccc1O	4.5µM*	6%	-28%	35%[10 µM]	4%	-17%
CCCOc1cccc(C(=O)NC(=S)Nc2cccc(NC(=O)c3ccccc3Cl)c2)c1	13µM*	-6%	22%	-18%[10 µM]	7%	-12%
N#Cc1nc(Cc2ccccc2)oc1NCc1cccnc1	-3%	-7%	-8%	-17%[0.074 µM]	2%	-18%
COC(=O)c1ccccc1NC(=S)NC(=O)c1cccc2ccccc12	10µM*	4%	-7%	-39%	-3%	-24%
CN(C)c1ccc(/C=C2\C(=O)Nc3ccccc32)cc1	7.1µM*	28µM*	.	-143%	-14%	?
O=c1c([N+](=O)[O-])c[nH]c2ccccc12	-6%	1%	5%	-18%[10 µM]	-2%	-18%
S=c1[nH]nc(COc2ccccc2)n1/N=C/C(Cl)=C/c1ccccc1	32µM*	?	?	?	-5%	25µM*
COc1ccccc1CN1C[C@@H]2C[C@@H](c3[nH]c4ccc(C)cc4c3C)N3CCC[C@@]23C1=O	?	.	-1%[9.22 µM]	0%[10 µM]	5%	.
Cc1ccc(/C=N/n2c(-c3ccco3)n[nH]c2=S)s1	11µM*	-12%	6%	3%[10 µM]	2%	13µM*
Cc1ccc(OCC(=O)NCC2CCCO2)c(C)c1 (configuration not stated)	1%	18%[46 µM]	-5%[9.22 µM]	-18%[10 µM]	-3%	.
N#CC1=C(Nc2ccccc2)SC=C(c2ccccc2)N=C1N1CCOCC1	25µM*	7%	8%	-75%	-5%	-18%
CC1(C)CC(=O)C=C(NCc2ccccc2)C1	11%	14%	0%	2%	2%	-13%
C=C(C)CN(CC)C(=O)CSc1nc(O)cc(=O)n1C1CCCC1	10%	?	33%	12%[10 µM]	4%	.
COc1ccc(Nc2ncnc3ccccc23)cc1	14%	-3%	11µM*	1%	-6%	-4%
SMILES	ALDH1A1 inh	LMNA splice mod	HttQ103 aggreg	HTT cytoprotect	Luc counter	HPGD inh
O=C1C=C(Nc2ccc(O)cc2)CC(c2ccco2)C1 (configuration not stated)	?	?	-29%	-5%[10 µM]	0%	22µM*
CCN(CC(=O)Nc1ccc2c(c1)OCCO2)CC(=O)Nc1ccc2c(c1)OCO2	10µM*	.	2%	-29%	2%	.
CS(=O)(=O)c1ccc2nc(NC3(C(F)(F)F)N=C4SCCN4C3=O)sc2c1 (configuration not stated)	5%	3%	-2%	-10%[0.074 µM]	-2%	0%
O=C(NCc1cccnc1)c1ccccc1-c1nc(-c2ccccc2)no1	20µM*	.	-24%	-68%	-14%	.
COc1cccc(C(=O)Nc2nnc(C3CCCO3)s2)c1 (configuration not stated)	?	22%	15%	-49%	-1%	-27%
COc1ccccc1OCCC(=O)OCC(=O)Nc1cc(S(=O)(=O)N2CCOCC2)ccc1Cl	6.3µM*	-3%[46 µM]	-7%	-18%	-4%	.
Cc1noc(C)c1C(=O)NNc1ccc(C(C)C)cc1	11µM*	.	6%[9.22 µM]	-7%[10 µM]	.	.
CN(Cc1ccco1)C(=O)c1c[nH]c2ccc(S(=O)(=O)Nc3ccc4c(c3)OCCO4)cc2c1=O	22µM*	-7%	-7%	.	0%	18µM*
COC(=O)c1[nH]c2ccc(C)cc2c1NC(=O)CN1CCN(C(=O)c2ccccc2)CC1	?	-9%	5%	-19%[10 µM]	1%	?
S=c1[nH]c2ccc(Cl)cc2s1	1.3µM*	14%[46 µM]	12%[9.22 µM]	-18%[10 µM]	.	.
COc1ccc(CCNC(=O)CSc2ccc3ccccc3c2)cc1OC	-2%	-12%	4%	-5%[10 µM]	.	.
CC(Cl)C(=O)c1ccc2c(c1)CCN2C(=O)C1CC1 (configuration not stated)	1.4µM*	.	-6%	-48%	10%	.
C=CCn1c(SCC(=O)c2cccs2)nc2sc(CC)cc2c1=O	3.5µM*	?	?	-18%	0%	-16%
O=C(N/N=C\c1ccc(Oc2ccccc2)cc1)c1csnn1	9%	8%[46 µM]	-28%	-21%	-9%	.
CCOC(=O)c1c(NC(=S)Nc2ccc(OC)cc2)sc2c1CCC2	?	-10%	-6%	9%[10 µM]	-2%	-21%
Cc1sc(NC(=O)CSc2nnc(C)c(=O)[nH]2)c(C#N)c1C	14µM*	0%	6%	-6%	-1%	-17%
Cc1cc(C)c(-c2cc(NC(=O)CSc3n[nH]c(N)n3)n(-c3ccccc3)n2)cc1C	3%	0%	5%	-7%	-2%	-17%
